Screening results from PubChem.
The list is not random: actives were taken first. Their share in the collection is about 11%.
HPGD inh: qHTS Assay for Inhibitors of HPGD (15-Hydroxyprostaglandin Dehydrogenase); purified HPGD, NADH fluorescence kinetic, PGE2 substrate; Potency, µM, usual class: inhibitors; 15-hydroxyprostaglandin dehydrogenase [NAD(+)] (Homo sapiens), P15428; AID 894, 2007; actives 4.3% (n = 150,000)
Target sequence (P15428 whole entry, looked up): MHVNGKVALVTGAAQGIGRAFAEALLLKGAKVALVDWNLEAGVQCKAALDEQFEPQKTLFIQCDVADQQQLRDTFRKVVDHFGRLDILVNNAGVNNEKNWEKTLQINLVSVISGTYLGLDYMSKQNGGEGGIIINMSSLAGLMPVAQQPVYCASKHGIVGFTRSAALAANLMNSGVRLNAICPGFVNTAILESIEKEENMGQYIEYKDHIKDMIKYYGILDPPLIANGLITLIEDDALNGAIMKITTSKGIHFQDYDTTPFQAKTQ
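NADH formation kinetics: reaction with 30 uM PGE2 and 1 mM NAD+ (final), 20 nM enzyme, Tris-HCl pH 8 with Tween 20, after 15 min compound preincubation at room temperature. Fluorescence change, last versus first of five reads.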
ALDH1A1 inh: qHTS Assay for Inhibitors of Aldehyde Dehydrogenase 1 (ALDH1A1) | Aldehyde dehydrogenase 1A1 (Homo sapiens), P00352 | Purified ALDH1A1, NADH fluorescence, propionaldehyde substrate | Potency, µM (top dose mostly 75.3 µM), hits mostly inhibitors | actives 7.3% (n = 220,000) | AID 1030, 2008
PNC assembly inh: High Content Assay for Compounds that inhibit the Assembly of the Perinucleolar Compartment; AID 2417, 2010; actives 3.1% (n = 140,000); activity change (PNC), negative = inhibition, % at 10 µM; PC3M PTB-GFP, PNC prevalence imaging, 16 h; hits give low values;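 active means readout at or below -70, meaning at least 70% loss of cells showing the perinucleolar compartment, a nuclear body marking cancer cells; inconclusive means readout between -30 and a set limit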
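PC3M cells stably expressing PTB-GFP, 750–1000 cells/well, treated 16 h at 37 °C with compound (23 nl of library stock), in duplicate. After paraformaldehyde fixation and Hoechst stain, imaged at 20x; PNC prevalence scored by image analysis.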
Each line names hits and unclear results; the compound was inactive in the other large screens. Unless noted, the call rests on the fitted dose curve; in most records, active means well fitted inhibition curve with a large enough effect (not every such curve was filed as active); inconclusive means small, poorly fitted or top-dose-only effect, or another doubt; inactive means no such curve, though single readings can be large or run the other way.

CCCNC(=O)OC[C@@H]1O[C@H](CCO/N=C\C[C@H]2C=C[C@H](OC(C)=O)[C@@H](COC(C)=O)O2)C=C[C@@H]1Oc1ccc(OC)cc1	none (no result: HPGD inh, PNC assembly inh)
COc1cc2c(=O)n(CCC(=O)NCC3CCCO3)c(=O)n(CC(=O)c3ccc(Cl)cc3)c2cc1OC (centres undefined)	none (no result: HPGD inh, PNC assembly inh)
Cc1ccc(S(=O)(=O)NCCOC(=O)Nc2sc(=S)n(C)c2C)cc1	ALDH1A1 inh inconclusive
N=C(N)SCCON1C(=O)c2ccccc2C1=O	none (no result: PNC assembly inh)
CCOC(=O)c1ccc(Nc2nnc(C(C)(C)C)c(=O)[nH]2)cc1	ALDH1A1 inh 14.1µM (no result: HPGD inh)
Cc1c(Cl)ccc2c1NC(=O)[C@]21N[C@@H](CCC(N)=O)[C@H]2C(=O)N(c3ccc(F)cc3)C(=O)[C@H]21	ALDH1A1 inh 14.1µM
CC(=O)n1cc([C@@H]2C=C(C(=O)Nc3ccccc3)O[C@H](OCCCCO)C2)c2ccccc21	ALDH1A1 inh 13µM (no result: HPGD inh, PNC assembly inh)
O=C(NC(NC(=S)N1CCOCC1)C(Cl)(Cl)Cl)c1ccc(Cl)cc1 (centres undefined)	PNC assembly inh inconclusive
COc1ccc(CCN(C)CCC(=O)Nc2ccc(C)cc2)cc1OC	none
O=C(CSc1c[nH]c2ccccc12)N1CCOCC1	none
CCC(=O)Nc1ccc(NC(=O)CSc2nnnn2C(C)C)cc1	none
Cc1onc(-c2ccccc2Cl)c1C(=O)NC(=S)Nc1ccc(C(C)C)cc1	ALDH1A1 inh 20µM (no result: HPGD inh, PNC assembly inh)
N/C(Cc1cccc2ccccc12)=N\OC(=O)c1ccc(Br)o1	ALDH1A1 inh 10µM (no result: HPGD inh, PNC assembly inh)
c1ccc(-c2nnc(CSc3nncs3)o2)cc1	HPGD inh 25.1µM, PNC assembly inh inconclusive
O=C(COc1ccc(-n2cnnn2)cc1)NCCc1ccc(F)cc1	none
Cc1ccc(CC(=S)N2CCOCC2)cc1	ALDH1A1 inh 24µM (no result: HPGD inh, PNC assembly inh)
O=C(NCc1cccs1)C(NS(=O)(=O)c1cccc2nsnc12)c1ccccc1 (centres undefined)	none
COc1cc(NC(=O)Cn2ncc(Cl)c(Cl)c2=O)c(C)cc1[N+](=O)[O-]	ALDH1A1 inh 2µM (no result: HPGD inh, PNC assembly inh)
CCC(C)(C)NC(=O)C(OC(=O)c1ccco1)c1ccccc1OC (centres undefined)	ALDH1A1 inh inconclusive, PNC assembly inh inconclusive
CN(C)S(=O)(=O)c1ccc(Cl)c(NC(=O)COC(=O)CCSc2ccccc2)c1	ALDH1A1 inh 25µM
Cc1nc(-c2cccc(NS(=O)(=O)c3ccccc3)c2)cs1	HPGD inh 14µM, ALDH1A1 inh 14µM
Cc1ccc(/C(O)=C2/C(=O)C(=O)OC2c2ccc(Cl)cc2)cc1 (centres undefined)	ALDH1A1 inh inconclusive
CN(C(=O)COc1cc(=O)n(C)c2ccccc12)c1ccc(Cl)cc1	ALDH1A1 inh inconclusive
N#CC1=C2SCN(Cc3ccco3)CN2C(=O)CC1c1cccc2ccccc12 (centres undefined)	HPGD inh inconclusive, ALDH1A1 inh inconclusive
O=C(O)/C=C/C(=O)Nc1ccc(SC(F)(F)C(F)(F)C(F)(F)F)cc1	ALDH1A1 inh 28µM (no result: HPGD inh, PNC assembly inh)
O=C(CSc1nc2cc(Cl)ccc2c(=O)n1Cc1ccco1)Nc1ccc(S(=O)(=O)N2CCOCC2)cc1	ALDH1A1 inh 7.9µM
O=c1[nH]c(CSc2nnc(Nc3ccccc3)s2)nc2ccccc12	none (no result: HPGD inh, PNC assembly inh)
NCCCCCc1nnc(SCc2ccc(Cl)c(Cl)c2)o1	none
NC(=O)CS(=O)C[C@H](N)C(=O)O (some centres undefined)	none (no result: PNC assembly inh)
CCOC(=O)c1nnn(-c2nonc2N)c1CN(CC)CC	none
CC[n+]1ccc(/C=C2\Sc3ccccc3N2CCCS(=O)(=O)[O-])c2ccccc21	none (no result: HPGD inh, PNC assembly inh)
Cc1ccc(S(=O)(=O)N2CCCOC2CNC(=O)C(=O)NCCc2c[nH]c3ccccc23)cc1 (centres undefined)	ALDH1A1 inh inconclusive
O=C(Nc1ccccn1)C(NS(=O)(=O)c1cccc2nsnc12)c1ccccc1 (centres undefined)	HPGD inh 31.6µM, ALDH1A1 inh inconclusive
O=[N+]([O-])c1ccc(O)c(/C=N\N=C2c3ccccc3-c3ccccc32)c1	PNC assembly inh inconclusive
CCOC(=O)c1ccc(N2C(=O)C3C(C2=O)C(C(=O)c2ccc(Cl)cc2)N2CCCC32)cc1 (centres undefined)	HPGD inh 2.2µM, ALDH1A1 inh 13µM
N#CC(/C(=N/S(=O)(=O)c1cccs1)c1ccccc1)c1nc2ccccc2[nH]1 (centres undefined)	PNC assembly inh inconclusive
COc1ccc(CCn2nnnc2C(C(C)C)N2CCN(c3ncccn3)CC2)cc1OC (centres undefined)	ALDH1A1 inh inconclusive
Cc1ccc(S(=O)(=O)Nc2cccc(-c3cn4ccsc4n3)c2)cc1	ALDH1A1 inh 16µM
O=C(NNc1ccccc1[N+](=O)[O-])Nc1ccc(F)cc1	ALDH1A1 inh inconclusive
CCOC(=O)c1sc2nc(C)nc(N3CCN(c4ncccn4)CC3)c2c1C	none (no result: HPGD inh, PNC assembly inh)
COc1ccc(/C=C2\SC(=O)N(CC(=O)Nc3cccnc3)C2=O)cc1OC	none (no result: HPGD inh, PNC assembly inh)
O=C(c1c[nH]c(C(=O)C(Cl)(Cl)Cl)c1)c1ccc(F)cc1Cl	ALDH1A1 inh 1µM (no result: HPGD inh, PNC assembly inh)
CCCCOc1ccc(-c2c(C#N)c(N)nc(SCC(N)=O)c2C#N)cc1	HPGD inh 28µM, ALDH1A1 inh inconclusive
CC(C)=CCC/C(C)=C/C=N/NC(=O)c1ccc([N+](=O)[O-])cc1	none
O=C(Nc1nc(N2C(=O)c3ccccc3C2=O)n(-c2ccccc2)n1)c1ccc(Cl)cc1	none
COC(=O)[C@H](Cc1ccccc1)NC(=O)O[C@@H]1C(=O)c2cc(Br)ccc2O[C@H]1c1cccc(OC)c1	ALDH1A1 inh inconclusive
COc1ccc(CN(C)C(=O)c2cnc(OC)cc2C(F)(F)F)c(OC)c1	none (no result: HPGD inh, PNC assembly inh)
COc1ccc(OCc2cccc(C(=O)Nn3cc([N+](=O)[O-])cn3)c2)cc1	PNC assembly inh -98.6
COc1ccc(C(=O)N[C@H](C(=O)OCC(=O)NC(=O)c2cccn2C)C(C)C)cc1	none
CCCc1nn(C)c2c1C(c1ccncc1)C(C#N)=C(N)O2 (centres undefined)	none
CN(C)S(=O)(=O)Nc1ccc(NS(=O)(=O)N(C)C)c(S(=O)(=O)c2ccccc2)c1	none
O=S(=O)(CCOc1ccccc1)N1CCOCC1	ALDH1A1 inh 20µM
CC(=O)Nc1ccc(-c2cn3ccsc3n2)cc1	PNC assembly inh inconclusive
O=C(NCc1ccc2c(c1)OCO2)c1cc(-c2ccccn2)nc2ccccc12	ALDH1A1 inh 1.3µM (no result: HPGD inh, PNC assembly inh)
O=C1c2ccccc2C(=O)N1CCCCN(C(=O)c1cccc([N+](=O)[O-])c1)c1ccc(Cl)cc1	ALDH1A1 inh 3.16µM
Cc1ccc(OCCC(=O)OCC(=O)Nc2cc(S(=O)(=O)N(C)C)ccc2C)cc1	ALDH1A1 inh 4µM (no result: HPGD inh, PNC assembly inh)
O=c1c2ccccc2sn1-c1ccc(S(=O)(=O)N2CCCC2)cc1	HPGD inh 0.708µM, ALDH1A1 inh 0.891µM
COC(=O)C1CSc2[nH]c(=O)sc2C1c1ccccc1 (centres undefined)	ALDH1A1 inh 31.6µM
Cc1ccc2c(CN3CCC(C)CC3)cc(=O)oc2c1	none
Cc1cccc(-c2nsc(SCC(=O)NCc3ccco3)n2)c1	HPGD inh inconclusive, ALDH1A1 inh inconclusive
Cc1ccc(C(=O)Nc2ccnc(-c3ccncc3)n2)cc1	none (no result: HPGD inh, PNC assembly inh)
COc1ccc(N=Cc2cc(Cc3ccccc3Cl)cc([N+](=O)[O-])c2O)cc1OC	ALDH1A1 inh 7.1µM (no result: HPGD inh, PNC assembly inh)
O=C1CC(N2CCN(c3ccccc3)CC2)C(=O)N1c1ccc2c(c1)OCCO2 (centres undefined)	none
CCOC(=O)CSc1nnc(N)s1	ALDH1A1 inh inconclusive
O=C(OCC(=O)c1ccc(Cl)s1)c1ccccn1	ALDH1A1 inh inconclusive
COc1ccc(N(C(=O)C(C)C)S(=O)(=O)c2ccc(Cl)cc2)cc1	ALDH1A1 inh inconclusive
Cc1ccc(CSCC(Nc2ccc(C(=O)O)cc2[N+](=O)[O-])C(=O)O)cc1 (centres undefined)	ALDH1A1 inh inconclusive
NC(=O)COC(=O)CNC(=O)c1cc(Cl)cc([N+](=O)[O-])c1	none (no result: HPGD inh, PNC assembly inh)
O=c1[nH]cnc2sc3c(c12)CCN(Cc1ccccc1)C3	HPGD inh inconclusive, ALDH1A1 inh inconclusive
